Assay [1] in a line: qHTS RealTime-Glo MT Cell Viability Assay in HEK293 cells - 16 hour (AID 1224872). Note: nearly all actives have a fitted effect of over 50% in size. Note: potency is the fitted concentration of half-maximal effect. The method in brief: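 HEK293 cells seeded with NanoLuc/prosubstrate reagent, rested 5 h at 37 C, then dosed and kept at 37 C up to 40 h. Nonlytic real-time luminescence from viable cells read at 0, 8, 16, 24, 32 and 40 h.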
Background: qHTS replaces the single test concentration by a dilution series.

Assay [2] is described as follows: qHTS RealTime-Glo MT Cell Viability Assay in HepG2 cells - 8 hour (AID 1224873). Note: nearly all actives have a fitted effect of over 55% in size. Note: potency is the fitted concentration of half-maximal effect. The method in brief:
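HepG2 cells mixed with RealTime-Glo MT reagents (NanoLuc plus cell-permeant prosubstrate) were seeded at 600 cells/well, incubated 5 h at 37 C/5% CO2, then pinned with compounds in DMSO; nonlytic luminescence tracked viability during 40 h treatment.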

Assay [3] is described as follows: qHTS RealTime-Glo MT Cell Viability Assay in HEK293 cells - 40 hour (AID 1224874). Note: nearly all actives have a fitted effect of over 50% in size. Note: potency is the fitted concentration of half-maximal effect. To be noted: RealTime-Glo luminescence; max response: stronger effect = lower value. The method in brief:
(§1)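 HEK293 + NanoLuc + prosubstrate, 600 cells/well; 5 h, 37 C/5% CO2; compound 23 nL in DMSO by pintool; 37 C; luminescence read at 0, 8, 16, 24, 32 and 40 h time points.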

The nature of assay [4]: A CellTox Green Cytotoxicity Assay to monitor cytotoxicity in HEK293 cells - 24 hour (AID 1224875). Note: nearly all actives have a fitted effect of over 45% in size. Note: potency is the fitted concentration of half-maximal effect. The essentials:
(§2)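 Tox21 screen in HEK293: membrane-impermeant cyanine dye fluoresces on binding dead-cell DNA; compound pinned 5 h post-seeding, plates held at 37 C, signal read repeatedly through 40 h.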

Assay [5] can be described thus: A CellTox Green Cytotoxicity Assay to monitor cytotoxicity in HepG2 cells - 16 hour (AID 1224876). Note: nearly all actives have a fitted effect of over 45% in size. Note: potency is the fitted concentration of half-maximal effect. The method in brief:
(§3)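 Measurements at 0, 8, 16, 24, 32 and 40 h of treatment captured CellTox Green fluorescence in HepG2 cells that had been co-plated with reagent and preincubated 5 h at 37 C/5% CO2.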

Assay [6] can be described thus: qHTS RealTime-Glo MT Cell Viability Assay in HepG2 cells - 32 hour (AID 1224877). Note: nearly all actives have a fitted effect of over 55% in size. Note: potency is the fitted concentration of half-maximal effect. The essentials: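 HepG2 cells (600/well) were dispensed with RealTime-Glo reagents, incubated 5 h at 37 °C, then treated with compounds in DMSO for up to 40 h. Nonlytic NanoLuc luminescence reflecting viable cells was read at each stated time point.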
Assay [7] can be described thus: A CellTox Green Cytotoxicity Assay to monitor cytotoxicity in HepG2 cells - 24 hour (AID 1224878). Note: nearly all actives have a fitted effect of over 45% in size. Note: potency is the fitted concentration of half-maximal effect. The method in brief:
as §3

Assay [8] is described as follows: qHTS RealTime-Glo MT Cell Viability Assay in HEK293 cells - 0 hour (AID 1224880). Note: top concentration of the series differs between compounds; nearly all actives have a fitted effect of over 45% in size. The essentials: as §1
Assay [9] can be described thus: A CellTox Green Cytotoxicity Assay to monitor cytotoxicity in HEK293 cells - 32 hour (AID 1224881). Note: nearly all actives have a fitted effect of over 40% in size. Note: potency is the fitted concentration of half-maximal effect. The method in brief:
as §2

A short description of assay [10]: A CellTox Green Cytotoxicity Assay to monitor cytotoxicity in HepG2 cells - 40 hour (AID 1224879). Note: nearly all actives have a fitted effect of over 40% in size. Note: potency is the fitted concentration of half-maximal effect. The method in brief: as §3

Molecules are shown by their SMILES. Several values for one entry are separate records, joined by “and”; a condition that tells them apart may be missing. Equal values may be shown once. Records with an inconclusive call do not appear. More than one record can exist for a structure, and the calls need not agree. Activity calls are given as the source filed them. Calls come from the whole dose curve; as a rule, active = well fitted curve in the direction sought with a large enough effect in the repeat runs; inconclusive = weak or mixed curves; inactive = no such curve, though single readings can be large; an effect the other way counts as inactive or inconclusive.
% is set by controls: 0 for no effect and ±100 for the full control effect.

For `CN(C)CCOC(C)(c1ccccc1)c1ccccn1` (stereo not drawn), the Potency result in assay [1], in [2], in assay [4], in assay [5], in [6] and in assay [7] was “inactive” throughout. The Potency entry in assay [8] and in assay [9] was “inactive” each time. In addition, the max response in assay [3] is 2.62% (inactive) and -0.138% (inactive) and 6.89% (inactive).
Turning to `COc1ccc2c(c1)c(CC(=O)O)c(C)n2C(=O)c1ccc(Cl)cc1`, the Potency entry in assay [1], in [2], in assay [4], in [5], in assay [6] and in [7] was “inactive” throughout. Besides, the Potency entry in [10], in assay [8] and in assay [9] was “inactive” throughout. Further, in assay [3], the max response was -7.62% (inactive) and 0.0637% (inactive).
As to `CC(=O)CCC(=O)O`, the Potency entry in assay [1], in [2], in [4], in assay [5], in assay [6] and in assay [7] was “inactive” in each case. For the same compound, the Potency result in assay [10], in assay [8] and in assay [9] was “inactive” in each case. Moreover, the max response in assay [3] is -1.85% (inactive) and 3.92% (inactive) and 7.17% (inactive).
On to `NS(=O)(=O)O`, for which the Potency entry in assay [1], in assay [2], in [4], in assay [5], in assay [6] and in [7] was “inactive” throughout. Also, the Potency result in [10], in [8] and in assay [9] was “inactive” throughout. In addition, the max response in assay [3] was 0.202% (inactive) [middle of 4 runs].
Turning to `CCc1nc(N)nc(N)c1-c1ccc(Cl)cc1`, the Potency result in assay [1], in [2], in [4], in [5], in [6] and in assay [7] was “inactive” in each case. The Potency result in assay [8] and in [9] was “inactive” each time. Also, in [3], the Potency is 3.52 µM (active) and 12.3 µM (active) and 5.35 µM (active).
As for `C/C=C/C=C/C(=O)O`, the Potency entry in assay [1], in assay [2], in [4], in [5], in assay [6] and in assay [7] was “inactive” in each case. The Potency entry in assay [8] and in [9] was “inactive” in each case. In [3], the max response was 4.62% (inactive) and 7.49% (inactive).
As for `NC(=O)c1cccnc1`, the Potency result in assay [1], in assay [2], in assay [4], in assay [5], in assay [6] and in assay [7] was “inactive” each time. Further, the Potency entry in assay [8] and in assay [9] was “inactive” throughout. The max response in [3] was 9.96% (inactive) and -1.91% (inactive) and 6.24% (inactive).
As for `O=C1NS(=O)(=O)c2ccccc21`, the Potency entry in assay [1], in [2], in assay [4], in assay [5], in assay [6] and in assay [7] was “inactive” in each case. The Potency entry in assay [10], in assay [8] and in assay [9] was “inactive” in each case. Besides, the max response in [3] was 5.75% (inactive) [middle of 5 runs].
As for `CCOC(N)=O`, the Potency result in assay [1], in [2], in assay [4], in assay [5], in assay [6] and in [7] was “inactive” in each case. Moreover, the Potency entry in assay [8] and in assay [9] was “inactive” each time. Further, the max response in [3] was 6.85% (inactive) and 12.6% (inactive) and -3.78% (inactive).
`CCCCCCCCCCCCCCCC[N+](C)(C)Cc1ccccc1`: the Potency is 25.3 µM (active) and 28 µM (active) in [1]; 63.6 µM (active) and 39.6 µM (active) and 23.9 µM (active) in assay [2]; 4.5 µM (active) and 7.9 µM (active) and 3.01 µM (active) in assay [3]; 50.5 µM (active) and 31.4 µM (active) and 21.3 µM (active) in [4]; 50.5 µM (active) and 19.8 µM (active) and 23.9 µM (active) in assay [5]; 16 µM (active) and 14 µM (active) and 9.52 µM (active) in assay [6]. Besides, the Potency was 25.3 µM (active) and 17.7 µM (active) and 19 µM (active) in [7]; 50.5 µM (active) and 44.4 µM (active) and 23.9 µM (active) in assay [9]. Moreover, the Potency result in assay [8] is “inactive”.
For the compound `CCCc1cc(=O)[nH]c(=S)[nH]1`, the Potency result in [1], in assay [2], in [4], in assay [5], in assay [6] and in [7] was “inactive” in each case. The Potency result in [8] and in [9] was “inactive” each time. Further, in [3], the max response is 1.97% (inactive) and 2.41% (inactive) and 2.9% (inactive).
With `O=c1[nH]cc(F)c(=O)[nH]1`, the Potency entry in [1], in assay [2], in assay [4], in [5], in [6] and in assay [7] was “inactive” throughout. Besides, the Potency entry in assay [8] is “inactive”. Also, the max response in assay [3] was -1.84% (inactive) and 1.38% (inactive). Besides, the Potency in assay [10] is 45.3 µM (active) and inactive; in [9] it was 50.8 µM (active) and inactive.
For `CC(O)(P(=O)(O)O)P(=O)(O)O`, the Potency result in [1], in assay [2], in assay [4], in assay [5], in assay [6] and in assay [7] was “inactive” each time. Also, the Potency entry in assay [10], in [8] and in [9] was “inactive” each time. Moreover, the max response in [3] is -0.279% (inactive) and 1.56% (inactive) and -3.74% (inactive).

The values are drawn from PubChem BioAssay (Tox21).
